Data from PubChem BioAssay (NCATS).
Inconclusive results are not listed. Activity calls are given as the source filed them. Calls follow the shape of the dose curve; as a rule, active = well fitted curve in the direction sought with a large enough effect; inconclusive = small, poorly fitted or top-dose-only effect, or another doubt; inactive = no such curve, though single readings can be large; an effect the other way counts as inactive or inconclusive.

Key:
[1] = KB-3-1 Cancer Cell Toxicity qHTS against the NCATS CANVASS Library (AID 1347366); also: series mostly up to about 46 µM; nearly all actives have a fitted effect of over 75% in size
Procedure, shortened: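 Seed KB-3-1 cells at 500/well in DMEM with 10% FBS, add compounds, incubate 72 hr at 37C and 5% CO2, then add CellTiter-Glo and read luminescence after 10 minutes.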

[2] = qHTS for ATAD5 Agonist screened against the NCATS CANVASS Library (AID 1347367);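 also: luciferase reporter driven by ATAD5 which rises upon DNA damage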
Procedure, shortened: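 Step one plated reporter cells and let them acclimate 5hr. Step two pinned compounds with MMS as positive and 0.46% DMSO as negative control. After 16hr incubation, fluorescence viability then luminescence were read.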

[3] = MCF7 Cancer Cell Toxicity qHTS against the NCATS CANVASS Library (AID 1347369)
Procedure, shortened: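 Cytotoxicity is measured by ATP content: MCF7 cells at 500 per well receive an 11-point compound series and, after 72 hr at 37C, are lysed with CellTiterGlo for luminescence.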

[4] = qHTS for ATAD5 Antagonist screened against the NCATS CANVASS Library (AID 1347370);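 also: HEK293T cells carrying an ATAD5 luciferase reporter co-treated with 10 µM 5-fluorouridine; series mostly up to about 46 µM; nearly all actives have a fitted effect of over 65% in size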
Procedure, shortened: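 Compounds (11-point) co-dosed with 10 µM 5-FUrd for 16 h at 37 °C onto HEK293T-ATAD5 luciferase reporter cells. Viability measured by CellTiter-Fluor fluorescence, then ATAD5 reporter signal by luminescence.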

[5] = J3T Cancer Cell Toxicity qHTS against the NCATS CANVASS Library (AID 1347371)
Procedure, shortened: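 Luminescence from CellTiterGlo, reporting cellular ATP, serves as the viability measure after 72 hr compound treatment of J3T canine glioma cells seeded at 500 cells/well.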

[6] = target: Nuclear receptor subfamily 1 group I member 3 (Homo sapiens) (UniProt Q14994); test: qHTS for Constitutive Androstane Receptor (CAR) Antagonist screened against the NCATS CANVASS Library (AID 1347372);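 also: cells stimulated with 50 nM CITCO agonist so inhibition reflects antagonism; luciferase from CYP2B6 promoter reporter driven by hCAR in HepG2 cells; series mostly up to about 46 µM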
Sequence of Nuclear receptor subfamily 1 group I member 3 (Homo sapiens) (Q14994 whole entry, looked up): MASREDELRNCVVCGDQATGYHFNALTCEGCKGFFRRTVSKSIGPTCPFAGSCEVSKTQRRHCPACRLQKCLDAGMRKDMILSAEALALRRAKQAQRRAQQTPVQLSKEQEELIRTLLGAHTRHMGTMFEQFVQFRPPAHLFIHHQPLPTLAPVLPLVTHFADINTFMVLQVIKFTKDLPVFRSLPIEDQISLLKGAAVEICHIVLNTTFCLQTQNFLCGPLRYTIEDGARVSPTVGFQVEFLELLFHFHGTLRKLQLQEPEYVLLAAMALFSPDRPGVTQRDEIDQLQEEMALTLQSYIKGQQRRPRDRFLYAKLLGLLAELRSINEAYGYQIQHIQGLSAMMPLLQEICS
Procedure, shortened: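 Cells were seeded and left 4hr to attach, then received compound at 11 concentrations and 50 nM CITCO. Following 24hr incubation, fluorescence viability and luciferase luminescence were read sequentially.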

[7] = target: Nuclear receptor subfamily 1 group I member 3 (Homo sapiens) (UniProt Q14994); test: qHTS for Constitutive Androstane Receptor (CAR) Agonist screened against the NCATS CANVASS Library (AID 1347373);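 also: every well also contained 1.5 µM PK11195 alongside the test compound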
Procedure, shortened: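 Cells were plated and allowed to attach for 4hr, then dosed with compound in an 11-point series alongside 1.5uM PK11195. After 24hr at 37C, viability was measured fluorometrically and CAR-driven CYP2B6 reporter luminescence was recorded.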

[8] = qHTS for Hypoxia signaling pathway (HIF-1) antagonists against the NCATS CANVASS Library (AID 1347374);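 also: HRE-bla ME-180 cells stimulated with cobalt chloride to stabilize HIF-1alpha; series mostly up to about 38 µM; nearly all actives have a fitted effect of over 60% in size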
Procedure, shortened: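 Antagonism scored as loss of CoCl2-driven (60 uM stock added) HRE beta-lactamase signal, read by CCF4 FRET at 460/530 nm. Compounds were tested in an 11-point series on ME-180 reporter cells for 17 hrs at 37C, with parallel CellTiter-Glo cytotoxicity.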

[9] = qHTS for Hypoxia signaling pathway (HIF-1) agonists against the NCATS CANVASS Library (AID 1347375)
Procedure, shortened: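 Cells plated and rested 5 h, compounds pinned in DMSO across 11 concentrations, incubated 17 h at 37C, loaded with CCF4-AM for 2 h, fluorescence read at 460 and 530 nm, then CellTiter-Glo luminescence measured for viability and normalization.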

[10] = 10-beta competent E. coli microbial cell viability qHTS against the NCATS CANVASS Library (AID 1347376); also: series mostly up to about 46 µM
Procedure, shortened: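 Bacterial suspension diluted to 0.2 OD was dosed with compounds, 11-point series, then held overnight at 37C. BacTiter-Glo reagent was added, and after 20 min at room temperature ATP-dependent luminescence was measured.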

[11] = DH5-alpha competent E. coli microbial cell viability qHTS against the NCATS CANVASS Library (AID 1347377); details: outcome: dose series up to 46.1 µM unless noted
Procedure, shortened: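 Bacteria were dispensed at 0.2 OD, then compounds were pin-transferred. Plates were incubated overnight at 37C, after which BacTiter-Glo was added and luminescence measured 20 min later.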

[12] = qHTS for H2AX Agonists against the NCATS CANVASS Library (AID 1347378);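 also: phospho-H2AX S139 level in CHO-K1 lysates by TR-FRET emission ratio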
Procedure, shortened: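 Following overnight seeding, CHO-K1 cells are incubated with a concentration series of compound for 3 hr at 37C (final DMSO 0.76%). Cells are then lysed, detection antibodies added, and emission ratio 665/620 nm recorded after 24 hr at room temperature.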

[13] = qHTS for Inflammasome Signaling Inhibitors: IL-1-beta AlphaLISA screen against the NCATS CANVASS Library (AID 1347379);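 also: human THP-1 cells primed with LPS then triggered with ATP; secreted IL-1B measured as AlphaLISA emission at 615 nm; lower signal means less IL-1B release which is the wanted effect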
Procedure, shortened: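 Secreted IL-1B from human THP-1 cells quantified by AlphaLISA 16 hr after compound addition (final up to 57.5 uM). A 1 hr compound pretreatment preceded inflammasome activation with 250 ng/mL LPS plus 1.25 mM ATP (final).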

[14] = qHTS for Antimalaria activity screened against the NCATS CANVASS Library (AID 1347380);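 also: Plasmodium falciparum strain Dd2 asexual parasites grown in red blood cells; series mostly up to about 29 µM; nearly all actives have a fitted effect of over 40% in size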
Procedure, shortened: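 Compounds are titrated over 11 concentrations onto Dd2 parasite cultures (0.3% parasitemia, 2.5% hematocrit). Growth over 72 h at 37C in low oxygen is measured as SYBR Green DNA fluorescence after lysis.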

[15] = Inflammasome Signaling qHTS Counterscreen: IL-1-beta AlphaLISA counterscreen against the NCATS CANVASS Library (AID 1347381);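 also: cell-free check with purified IL-1β in medium and no THP-1 cells; series mostly up to about 57 µM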
Procedure, shortened: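 Purified IL-1-beta (4 pg/well) + compound, 11-pt conc. series; acceptor beads 6 ug/mL + biotin-Ab 0.6 nM final, 1 h RT; SA-donor 24 ug/ml final, 30 min dark RT; read ex 680/em 615.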

[16] = Cytotoxicity qHTS for assessment of Hepg2 cells membrane integrity screened against the NCATS CANVASS Library (AID 1347387)
Procedure, shortened: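 Cells were seeded at 2000 per well and left overnight to attach. Compounds were pin-transferred to give 0.59 nM - 46 uM in an 11-point series and incubated 5 hr at 37C. CytoTox-ONE reagent was added and, after 10 min at room temperature, fluorescence (ex 560, em 590 nm) was read.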

[17] = qHTS for Activators of p53 Stress Response Pathway screened against the NCATS CANVASS Library (AID 1347388)
Procedure, shortened: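 p53RE-bla HCT-116 cells (4000/well) were plated 5 h at 37C, exposed to compounds for 16 h at 37C over an 11-point concentration series, then loaded with CCF4 for 2 h at room temperature; 460/530 nm emission ratio read.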

[18] = qHTS assay for small molecule disruptors of mitochondrial membrane potential screened against the NCATS CANVASS Library (AID 1347389); also: series mostly up to about 46 µM; nearly all actives have a fitted effect of over 60% in size
Procedure, shortened: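 Mitochondrial depolarization in HepG2 cells is scored as a falling aggregate-to-monomer fluorescence ratio after 1 hr compound exposure and 30 min staining with Mito-MPS dye at 37C, each compound tested as an 11-point titration.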

[19] = Secretion counterscreen for inhibitors of the SERCaMP assay screened against the NCATS CANVASS Library (AID 1347390);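 also: light from luciferase secreted into medium read as a measure of general secretion; series mostly up to about 77 µM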
Procedure, shortened: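 Counterscreen identifying compounds that disrupt secretion, using SH-SY5Y cells with a constitutively secreted Gaussia luciferase reporter. A 20 h compound exposure (top 77 uM) precedes luminescent detection with coelenterazine.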

[20] = qHTS for activators of Nrf2/ARE signaling pathway screened against the NCATS CANVASS Library (AID 1347391); also: nearly all actives have a fitted effect of over 60% in size
Procedure, shortened: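 Beta-lactamase reporter signal, read as 460 and 530 nm emission under 405 nm excitation after 2 h CCF4 loading, reflected ARE activation in HepG2 cells treated 16 h with an 11-point series.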

[21] = qHTS for activators of dead-cell proteases activity screened against the NCATS CANVASS Library (AID 1347392);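 also: luminescence from protease leaking out of membrane-damaged cells cleaving impermeant substrate; rising signal means more cytotoxicity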
Procedure, shortened: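 Cytotoxicity in HepG2 cells was assessed by released protease cleaving AAF-aminoluciferin, with luminescence as signal. Exposure lasted 5 h at 37C across an 11-point series.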

[22] = qHTS for inhibitors of Wild type Zika virus screened against the NCATS CANVASS Library (AID 1347396);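 also: ATP luminescence of surviving cells so rescue from viral cell killing; series mostly up to about 46 µM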
Procedure, shortened: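 Luminescent CellTiter Glo read-out of virus-induced cytotoxicity, 72 h post-infection, in Vero 766 cells. Compounds were tested at 11 concentrations; uninfected, vehicle-treated wells defined 100% inhibition.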

[23] = Viability qHTS for inhibitors of the SERCaMP assay screened against the NCATS CANVASS Library (AID 1347400); also: series mostly up to about 92 µM; nearly all actives have a fitted effect of over 70% in size
Procedure, shortened: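 Seed SH-SY5Y-GLuc SERCaMP MJH297 cells at 1000 per well, incubate 4 h, add compounds across an 11-point range, incubate 48 h at 37C, then add CellTiter-Glo and read luminescence.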

Measured: Potency

C=C[C@@]1(C)CC[C@@H]([C@H](C)C(=O)/C=C/C(C)C)O1
inactive: all assays above
